# This is a sample that favours compounds with a hit; in the whole collection about 4.1% have one here.
# hcDAF-12 act: activators of H. contortus DAF-12 nuclear receptor; HEK293 hcDAF-12 lit1-tk-luc reporter, luminescence; 0% DMSO, 100% Δ7-dafachronic acid; activation, % at 6.8 µM; actives 1.4% (n = 370,000); AID 652067;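 active means activation above the mean of all tested compounds plus 3 SD, cut at about 5.5% in these data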
# hgDAF12 agonist: agonists of H. glycines DAF-12 nuclear receptor. HEK293 GAL4-hgDAF12 UAS-luciferase reporter, agonist luminescence; normalized to butyrate control. activation, % at 6.8 µM. actives 1.8% (n = 370,000);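 active means activation above a cutoff set at the mean of all screened compounds plus 3 SD, cut at about 10% in these data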
# DAX1 inh-1: inhibits human nuclear receptor DAX1; HEK293 Gal4-DAX1 luciferase reporter, luminescence; actives 0.99% (n = 340,000); AID 504766; inhibition, % at 6.75 µM;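 active means inhibition above the mean over all tested compounds plus 3 SD, cut at about 4.2% in these data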;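 further: inhibition shows as a rise in luminescence from relieved DAX1 repression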
# Target sequence (P51843 207-470 limits assumed): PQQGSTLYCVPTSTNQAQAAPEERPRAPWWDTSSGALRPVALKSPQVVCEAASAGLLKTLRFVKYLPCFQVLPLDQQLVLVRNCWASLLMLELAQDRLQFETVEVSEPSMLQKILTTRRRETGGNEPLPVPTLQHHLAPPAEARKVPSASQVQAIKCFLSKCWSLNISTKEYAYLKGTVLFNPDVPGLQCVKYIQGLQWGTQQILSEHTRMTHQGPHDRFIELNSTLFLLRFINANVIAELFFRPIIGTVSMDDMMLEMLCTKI
# ssDAF-12 act: activators of S. stercoralis DAF-12 nuclear receptor; activation, % at 6.8 µM; HEK293 ssDAF-12/GRIP1 lit1-tk-luc reporter, luminescence; % of 3 µM dafachronic acid response; actives 1% (n = 370,000);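 active means activation above the mean over all tested compounds plus 3 SD, cut at about 0.9% in these data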
# DAX1 inh-2: inhibitors of DAX1 repression of SF-1 activated StAR promoter. actives 1.1% (n = 370,000). inhibition, % at 6.8 µM. AID 652010. HEK293T StAR-luciferase reporter, SF-1/DAX-1 repression relief;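 active means inhibition above the mean over all tested compounds plus 3 SD, cut at about 3.6% in these data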;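 further: higher inhibition means more luminescence from relief of DAX-1 repression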
# Numbers stand for hits; n = inactive; x = no result given.
SMILES,hcDAF-12 act,hgDAF12 agonist,DAX1 inh-1,ssDAF-12 act,DAX1 inh-2
CC(c1c[nH]c2ccccc12)c1c[nH]c2ccc(Br)cc12 (stereo unspecified),5.6,n,x,n,n
COC(=O)[C@]12C[C@H](CC(=O)NCCCN3CCCC3=O)C(=O)N(Cc3ccc(Cl)cc3Cl)C1=C[C@H](C(C)C)O[C@@H]2C1CC1,n,n,x,n,n
CCN(CC)C(=O)Oc1ccc2c(=O)c(-c3ccccc3)coc2c1,n,11,n,n,4.1
Nc1nc(=O)n(C2CC(O)C(CO)O2)cc1F (stereo unspecified),n,n,n,n,n
Nc1cc(N)nc(SCCOc2ccccc2F)n1,n,11.2,n,n,n
O=C(CSc1nnc(-c2cccnc2)o1)Nc1ccccc1Br,n,n,n,n,n
O=C1NC(=O)c2c(Br)c(Br)c(Br)c(Br)c21,n,n,n,1.0,n
COc1ccc(OC)c(-c2nc(C(=O)NC3CCN(Cc4ccccc4)CC3)cc3c2[nH]c2ccccc23)c1,n,n,n,n,n
Cc1ccc(C(=O)NC(=S)N(C)C2CCCCC2)cc1,n,10.5,n,n,n
Cc1cc(N2CCN(CC(C)(C)O)C[C@@H]2C)ccc1N1CCN(CC(C)(C)O)[C@@H](C)C1,n,n,x,n,n
O=S1(=O)N=C(N/N=C/c2cccs2)c2ccccc21,n,n,4.5,n,n
COc1ccc(OC)c(-c2nnc(SCC(=O)N3CCCC3)o2)c1,n,n,4.9,n,n
COCC(C)NC(=O)c1noc2c1CCc1cc(OC)ccc1-2 (stereo unspecified),n,n,n,n,n
Cc1ccc(NCc2ccccc2F)cc1,6.2,n,n,n,n
O=C(Nc1ccc(F)cc1)c1ccccc1NC(=O)C1CC=CCC1C(=O)O (stereo unspecified),n,n,n,n,n
C=CCN1CC(COCCCC)Oc2ccc(Cl)cc2S1(=O)=O (stereo unspecified),n,n,x,n,n
O=C(CCN1C(=O)C2C3CCC(C3)C2C1=O)Nc1ccccc1C(F)(F)F (stereo unspecified),n,n,n,6.0,n
O=C(CSc1ccccc1)Nc1ccc2c(c1)OCO2,n,13,n,n,n
COc1ccccc1Cc1c(-c2ccco2)nc2c3ccccc3ccn12,5.7,n,x,n,n
CCCCCN1CCCCC(NC(=O)c2cccc(C(F)(F)F)c2)C1=O (stereo unspecified),n,n,x,n,n
CCCCOc1ccc(Cc2c(Cl)nc(SC)nc2N2CCOCC2)cc1,n,n,n,n,n
CCN(C)C1CN(Cc2cn(Cc3ccc(C(F)(F)F)cc3)nn2)S(=O)(=O)C1 (stereo unspecified),n,n,x,n,4.1
CC1=C(C)NC(=S)SC1,5.6,n,n,n,n
O=C(Nc1nc2ccccc2[nH]1)c1cc(F)cc(F)c1,5.6,n,n,n,n
CC(C)c1ccc(OCCCN2CCC(C(O)(c3ccccc3)c3ccccc3)CC2)cc1,n,n,x,n,n
SMILES,hcDAF-12 act,hgDAF12 agonist,DAX1 inh-1,ssDAF-12 act,DAX1 inh-2
O=C(Nc1ccc(Oc2ccccc2)nc1)C1CCCCN1Cc1ccc(O)cc1 (stereo unspecified),n,n,n,n,3.9
CCCC/C=C1/[C@@H](c2ccc(Cl)cc2)N(Cc2ccc3c(c2)OCO3)C2=N[C@@H](c3ccccc3)CC(=O)N21,n,n,x,n,n
O=C(CSc1nnc(-c2ccco2)n1-c1ccc(Cl)cc1)Nc1cccc2ccccc12,n,n,x,n,n
Cc1ccc(NC(=O)N2CCN(Cc3ccc4c(c3)OCO4)CC2)cc1,n,n,n,n,n
CC(C)(C)c1ccc(C(=O)Nc2ccc(F)cc2)s1,6.3,n,n,n,n
Nc1ccc(NC(=O)c2cccs2)cc1,n,n,n,n,n
COC(=O)c1cc(-c2ccc(OC)cc2)on1,n,n,n,n,n
C/C=C/c1ccc([C@H]2[C@@H](CN(CC(C)C)S(=O)(=O)c3ccccc3[N+](=O)[O-])N(C(=O)Nc3cccc(OC)c3)[C@H]2CO)cc1,n,n,x,n,n
CC1CCN(C(=O)c2[nH]cnc2C(=O)N(C)CCO)CC1,n,n,x,n,n
CNS(=O)(=O)c1ccc(NC(=O)c2ccoc2C)cc1,n,n,n,n,n
COc1ccccc1/C=C/C=N/NC(=O)c1cccs1,n,n,7.2,n,n
C/C(=N\NC(=S)Nc1ccc(F)cc1)c1ccc2c(c1)OCCO2,n,n,n,n,n
CC1CCCN(S(=O)(=O)c2coc(C(N)=O)c2)C1 (stereo unspecified),n,n,5.1,n,n

# Screening results as filed in PubChem BioAssay.
